Laboratory results taken from ChEMBL document CHEMBL1961873, “Compounds: GSK PKIS; Assays: Nanosyn kinase panel” (2012).
Several values for one entry are separate records, joined by “and”; a condition that tells them apart may be missing. Identical values can stand only once.

What was measured:
[1] = molecular target: T1, Aurora kinase A (Homo sapiens) (UniProt O14965); settings: at 1 µM;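 also: values are mean percent inhibition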
T1 sequence (whole entry): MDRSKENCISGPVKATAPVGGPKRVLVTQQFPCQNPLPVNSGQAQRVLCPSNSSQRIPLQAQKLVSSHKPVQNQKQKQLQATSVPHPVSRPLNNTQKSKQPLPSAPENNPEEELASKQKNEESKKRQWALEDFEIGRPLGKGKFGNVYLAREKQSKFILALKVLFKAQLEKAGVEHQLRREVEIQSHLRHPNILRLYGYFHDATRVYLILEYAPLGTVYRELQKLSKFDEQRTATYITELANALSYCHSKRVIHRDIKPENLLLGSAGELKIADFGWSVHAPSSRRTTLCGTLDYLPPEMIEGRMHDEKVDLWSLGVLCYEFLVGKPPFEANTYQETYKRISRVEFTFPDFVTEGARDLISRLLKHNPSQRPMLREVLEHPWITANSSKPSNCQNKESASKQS

[2] = molecular target: Aurora kinase B (Homo sapiens) (UniProt Q96GD4); settings: at 0.1 µM
[3] = molecular target: Aurora kinase B (Homo sapiens) (UniProt Q96GD4); settings: at 1 µM
[4] = molecular target: T2, Aurora kinase C (Homo sapiens) (UniProt Q9UQB9); settings: at 0.1 µM
T2 sequence (whole entry): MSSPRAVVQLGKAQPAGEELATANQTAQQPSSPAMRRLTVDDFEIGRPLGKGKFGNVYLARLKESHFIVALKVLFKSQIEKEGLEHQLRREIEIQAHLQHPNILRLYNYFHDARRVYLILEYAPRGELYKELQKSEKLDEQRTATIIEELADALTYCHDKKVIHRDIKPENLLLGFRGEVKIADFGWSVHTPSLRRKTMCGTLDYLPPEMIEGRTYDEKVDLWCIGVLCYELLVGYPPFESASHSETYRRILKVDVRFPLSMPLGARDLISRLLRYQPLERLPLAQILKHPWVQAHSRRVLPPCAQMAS

[5] = molecular target: T2, Aurora kinase C (Homo sapiens); settings: at 1 µM
[6] = molecular target: Serine/threonine-protein kinase 10 (Homo sapiens) (UniProt O94804); settings: at 0.1 µM
[7] = molecular target: Serine/threonine-protein kinase 10 (Homo sapiens) (UniProt O94804); settings: at 1 µM
[8] = molecular target: T3, Mitogen-activated protein kinase kinase kinase kinase 2 (Homo sapiens) (UniProt Q12851); settings: at 0.1 µM
T3 sequence (whole entry): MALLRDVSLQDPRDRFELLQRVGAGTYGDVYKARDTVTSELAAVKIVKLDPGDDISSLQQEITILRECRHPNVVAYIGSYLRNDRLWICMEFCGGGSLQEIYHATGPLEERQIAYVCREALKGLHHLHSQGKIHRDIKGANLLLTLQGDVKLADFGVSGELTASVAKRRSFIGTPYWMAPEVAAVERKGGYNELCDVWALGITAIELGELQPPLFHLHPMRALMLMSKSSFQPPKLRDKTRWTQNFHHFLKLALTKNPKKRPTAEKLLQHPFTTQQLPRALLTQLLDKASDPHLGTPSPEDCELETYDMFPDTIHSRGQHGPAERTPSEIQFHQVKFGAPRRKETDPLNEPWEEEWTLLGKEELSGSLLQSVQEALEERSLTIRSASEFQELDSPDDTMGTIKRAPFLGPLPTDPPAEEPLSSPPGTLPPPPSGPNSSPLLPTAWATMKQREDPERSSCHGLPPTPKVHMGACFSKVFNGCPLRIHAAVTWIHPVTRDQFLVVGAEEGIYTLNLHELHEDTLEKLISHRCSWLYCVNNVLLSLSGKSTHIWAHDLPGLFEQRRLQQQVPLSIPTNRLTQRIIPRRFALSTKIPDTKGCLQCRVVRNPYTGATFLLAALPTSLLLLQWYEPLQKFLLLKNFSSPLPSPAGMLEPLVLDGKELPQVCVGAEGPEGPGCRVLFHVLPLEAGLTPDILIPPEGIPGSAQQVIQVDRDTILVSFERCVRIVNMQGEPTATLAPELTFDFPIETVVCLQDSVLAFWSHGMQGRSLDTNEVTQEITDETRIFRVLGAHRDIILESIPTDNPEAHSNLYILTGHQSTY

[9] = molecular target: T3, Mitogen-activated protein kinase kinase kinase kinase 2 (Homo sapiens); settings: at 1 µM
[10] = molecular target: Mitogen-activated protein kinase kinase kinase kinase 4 (Homo sapiens) (UniProt O95819); settings: at 0.1 µM
Sequence of Mitogen-activated protein kinase kinase kinase kinase 4 (Homo sapiens) (O95819 2-1239 limits assumed): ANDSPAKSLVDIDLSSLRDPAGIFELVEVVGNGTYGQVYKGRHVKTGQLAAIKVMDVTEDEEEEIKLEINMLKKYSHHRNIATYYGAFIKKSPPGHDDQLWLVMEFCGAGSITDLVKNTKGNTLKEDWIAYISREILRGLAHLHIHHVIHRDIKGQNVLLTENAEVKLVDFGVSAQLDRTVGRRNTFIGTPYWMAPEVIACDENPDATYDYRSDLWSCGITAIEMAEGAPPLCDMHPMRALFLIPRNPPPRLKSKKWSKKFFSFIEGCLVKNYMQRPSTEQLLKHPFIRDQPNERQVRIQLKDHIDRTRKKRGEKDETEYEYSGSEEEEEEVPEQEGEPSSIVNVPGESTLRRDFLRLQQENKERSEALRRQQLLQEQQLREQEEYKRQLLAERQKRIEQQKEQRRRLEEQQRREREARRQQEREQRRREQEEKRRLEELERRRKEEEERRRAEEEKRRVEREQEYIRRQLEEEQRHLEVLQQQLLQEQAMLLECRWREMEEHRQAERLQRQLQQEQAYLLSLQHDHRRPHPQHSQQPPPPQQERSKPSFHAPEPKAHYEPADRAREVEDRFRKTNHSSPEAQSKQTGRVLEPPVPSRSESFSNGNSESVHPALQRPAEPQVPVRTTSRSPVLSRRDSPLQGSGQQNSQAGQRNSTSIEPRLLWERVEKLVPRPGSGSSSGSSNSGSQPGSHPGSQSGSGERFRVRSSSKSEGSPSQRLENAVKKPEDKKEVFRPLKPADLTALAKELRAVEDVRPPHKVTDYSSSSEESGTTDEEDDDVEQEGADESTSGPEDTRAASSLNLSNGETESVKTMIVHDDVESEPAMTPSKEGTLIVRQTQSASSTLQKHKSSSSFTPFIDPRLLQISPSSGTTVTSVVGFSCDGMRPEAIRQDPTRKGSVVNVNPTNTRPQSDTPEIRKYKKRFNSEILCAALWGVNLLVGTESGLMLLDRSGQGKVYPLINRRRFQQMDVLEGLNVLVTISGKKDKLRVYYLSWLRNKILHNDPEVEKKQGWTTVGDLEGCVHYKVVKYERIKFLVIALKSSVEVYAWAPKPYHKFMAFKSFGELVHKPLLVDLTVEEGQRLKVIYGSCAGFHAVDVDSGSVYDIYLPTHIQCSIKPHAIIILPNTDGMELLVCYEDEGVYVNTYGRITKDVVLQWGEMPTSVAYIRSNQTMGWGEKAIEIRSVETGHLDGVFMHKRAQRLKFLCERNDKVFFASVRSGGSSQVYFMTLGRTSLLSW

Sequence of Aurora kinase B (Homo sapiens) (Q96GD4 whole entry): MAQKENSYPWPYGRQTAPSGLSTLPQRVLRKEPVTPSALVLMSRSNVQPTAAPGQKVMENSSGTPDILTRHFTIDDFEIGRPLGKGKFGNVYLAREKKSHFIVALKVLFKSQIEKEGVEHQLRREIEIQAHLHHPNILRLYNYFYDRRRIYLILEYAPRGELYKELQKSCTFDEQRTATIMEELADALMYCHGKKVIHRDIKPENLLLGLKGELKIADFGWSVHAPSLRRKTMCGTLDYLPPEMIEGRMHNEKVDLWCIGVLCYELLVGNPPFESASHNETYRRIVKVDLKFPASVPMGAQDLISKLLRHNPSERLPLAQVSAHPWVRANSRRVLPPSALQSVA
Sequence of Serine/threonine-protein kinase 10 (Homo sapiens) (O94804 whole entry, looked up): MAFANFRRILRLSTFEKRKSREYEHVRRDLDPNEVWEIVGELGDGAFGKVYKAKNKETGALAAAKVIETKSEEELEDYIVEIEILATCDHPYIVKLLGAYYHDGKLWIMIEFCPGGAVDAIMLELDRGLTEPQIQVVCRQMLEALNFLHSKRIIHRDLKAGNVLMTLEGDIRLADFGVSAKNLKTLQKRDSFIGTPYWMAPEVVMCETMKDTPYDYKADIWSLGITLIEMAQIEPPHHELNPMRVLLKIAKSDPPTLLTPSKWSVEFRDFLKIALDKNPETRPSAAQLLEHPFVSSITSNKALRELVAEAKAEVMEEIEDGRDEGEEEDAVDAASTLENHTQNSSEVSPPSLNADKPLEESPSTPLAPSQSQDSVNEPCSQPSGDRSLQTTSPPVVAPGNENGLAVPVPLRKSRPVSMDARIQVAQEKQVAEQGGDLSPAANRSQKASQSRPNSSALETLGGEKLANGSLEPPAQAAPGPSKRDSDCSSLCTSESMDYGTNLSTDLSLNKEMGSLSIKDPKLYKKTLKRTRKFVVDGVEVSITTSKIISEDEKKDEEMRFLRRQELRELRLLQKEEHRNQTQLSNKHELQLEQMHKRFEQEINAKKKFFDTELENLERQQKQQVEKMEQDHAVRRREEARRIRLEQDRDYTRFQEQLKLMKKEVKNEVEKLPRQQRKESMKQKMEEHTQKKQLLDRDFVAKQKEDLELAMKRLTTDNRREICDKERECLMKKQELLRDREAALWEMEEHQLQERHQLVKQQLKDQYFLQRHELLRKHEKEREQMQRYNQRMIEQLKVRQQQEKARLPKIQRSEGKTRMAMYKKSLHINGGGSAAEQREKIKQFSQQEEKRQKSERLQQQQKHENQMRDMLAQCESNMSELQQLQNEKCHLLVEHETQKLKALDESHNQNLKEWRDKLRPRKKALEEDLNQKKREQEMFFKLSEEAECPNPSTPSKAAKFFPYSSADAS

Structure (SMILES)	inhibition [1]	inhibition [2]	inhibition [3]	inhibition [4]	inhibition [5]	inhibition [6]	inhibition [7]	inhibition [8]	inhibition [9]	inhibition [10]
COC(=O)Nc1nc2cc(Oc3ccc(NC(=O)Nc4ccccc4)cc3)ccc2[nH]1	3.53%	11.9%	24.9%	28.9%	42.6%	9.63%	14.7%	1.5%	0.87%	3.39%
O=C(O[C@H]1CN[C@H](C#Cc2cc3ncnc(Nc4ccc5c(cnn5Cc5ccccc5)c4)c3s2)C1)N1CCOCC1	3.44%	0.76%	11.1%	2.11%	27.6%	0.93%	7.07%	0.52%	2.14%	-0.91%
NS(=O)(=O)c1ccc(N/N=C2\C(=O)Nc3cccc(CCc4ccncc4)c32)cc1	20.6%	3.64%	7.9%	5%	8.21%	-0.95%	0.03%	1.75%	3.46%	4.39%
OCCCNc1nccc(-c2c(-c3ccc(F)cc3)nn3cc(C(F)(F)F)ccc23)n1	7.6%	3.85%	9.08%	0.36%	2.19%	6.36%	8.12%	0.6%	3.51%	5.34%
COc1c(C(N)=O)cc(-c2ccc(Cl)cc2)cc1-c1ccc(S(N)(=O)=O)cc1	3.86%	2.21%	3.28%	-0.05%	0.52%	5.14%	6.24%	0.59%	2.11%	6.38%
O=C(Nc1n[nH]c2nnc(-c3cccnc3)cc12)C1CC1	0.07%	0.12%	3.67%	-1.84%	3.75%	-0.21%	0.78%	0.63%	1.06%	3.78%
CN(C)CCNC(=O)Nc1ccc(N(C)c2ccnc(Nc3ccc(CS(C)(=O)=O)cc3)n2)cc1	79%	21.6%	69.1%	21.9%	94.5%	7.91%	36.7%	0.59%	2.02%	4.07%
CS(=O)(=O)CCNCc1ccc(-c2ccc3ncnc(Nc4ccc(OCc5cccc(C(F)(F)F)c5)cc4)c3c2)o1	4.78%	5.65%	4.87%	1.93%	4.53%	9.88%	11.7%	-0.93%	2.32%	2.66%
CS(=O)(=O)Nc1ccc(-c2cc(-c3ccccc3)cc(C(N)=O)c2N)cc1	1.71%	1.93%	5.23%	0.13%	4.66%	2.01%	4.84%	-1.83%	1.34%	3.1%
FC(F)(F)CNc1nccc(-c2cnn3ncccc23)n1	1.83%	1.65%	4.22%	0.63%	2.77%	2.56%	6.33%	-0.83%	1.5%	1.9%
Cc1cc(O)cc(C)c1/C=C/c1cncc(C(N)=O)c1	11.7%	2.21%	7.09%	8.73%	1.85%	4.97%	20.2%	2.32%	8.96%	4.83%
CN1CCN(Cc2ccc(-c3cc4ncnc(Nc5ccc(OCc6cccc(F)c6)c(Cl)c5)c4s3)o2)CC1	6.51% and 11.8%	16% and 13%	45.6% and 53%	4.18% and 3.42%	26.1% and 40.5%	17.4% and 22.1%	56.8% and 67%	2.1% and 1.95%	13% and 8.01%	2.96% and 6.93%
O=C(O[C@H]1CN[C@H](C#Cc2cc3ncnc(Nc4ccc(OCc5cccc(F)c5)c(Cl)c4)c3s2)C1)N1CCOCC1	7.57%	3.72%	9.81%	1.9%	5.83%	9.8%	19%	1.53%	0.84%	5.04%
COc1cccc(-n2ncc3c(N/N=C/c4ccc(C(=O)NCCN(C)C)cc4)ncnc32)c1	62.7%	7.23%	38.6%	5.58%	57%	23%	61.2%	3.89%	21.8%	31.3%
NS(=O)(=O)c1cccc(N/C=C2\C(=O)Nc3ccccc32)c1	47.6%	6.68%	40.5%	7.7%	76.7%	4.31%	9.72%	4.14%	28.9%	23.3%
COc1cccc(Nc2nccc(-c3cnn4ncccc34)n2)c1	86.4%	26.7%	72.3%	33.2%	97.3%	4.01%	17.4%	17.1%	60.1%	14.8%

Structure (SMILES)	inhibition [1]	inhibition [2]	inhibition [3]	inhibition [4]	inhibition [5]	inhibition [6]	inhibition [7]	inhibition [8]	inhibition [9]	inhibition [10]
CNC(=O)c1ncccc1Nc1nc(Nc2cc3c(cc2OC)CCCN3C(=O)CN(C)C)nc2[nH]ccc12	6.59%	3.79%	8.73%	2.36%	4.16%	7.25%	4.81%	1.56%	4.18%	4.22%
CNC(=O)c1sc(-n2cnc3cc(OC)c(OC)cc32)cc1OCc1ccccc1C(F)(F)F	4.37%	6.28%	16.6%	5.07%	20.8%	10.4%	31.6%	3.26%	7.14%	8.53%
Nc1nonc1-c1nc2cnccc2n1C1CC1	10.7% and -0.07%	5.82% and -0.78%	11.3% and 1.86%	4.22% and -3.73%	11.6% and -0.49%	7.02% and 3.14%	15.1% and 14.1%	3.53% and 3.38%	14.3% and 12.8%	11.1% and 7.77%
N#Cc1ccc2c(-c3ccnc(NC4CC4)n3)c(-c3ccc(F)cc3)nn2c1	0.56%	0.7%	-0.38%	0.81%	5.38%	2.63%	4.13%	0.19%	2.06%	5.83%
c1ccc(-c2n[nH]cc2-c2ccnc(-c3ccc(OCCn4ccnc4)cc3)c2)nc1	11.1%	1.69%	15.1%	1.04%	7.73%	2.54%	4.01%	3.67%	7.08%	42.6%
Cc1nnc(-c2cccc(-c3ccc(C(=O)NCC4CC4)cc3)c2)o1	7.79%	3.21%	3.09%	1.3%	-4.74%	6.23%	7.39%	1.46%	3.14%	7.44%
CN1CCC(n2cnc(-c3ccc(F)cc3)c2-c2ccnc(NCCO)n2)CC1	9.26%	4.23%	4.96%	1.22%	-3.16%	4.56%	8.57%	1.01%	1.59%	7.52%
CCS(=O)(=O)c1ccc(OC)c(Nc2ncc(-c3cccc(C(C)=O)c3)o2)c1	15.3%	3.08%	6.28%	4.6%	-0.45%	6.16%	9.95%	-0.26%	3.22%	3.37%
NC(=O)c1ccc2c(-c3ccnc(NCCCO)n3)c(-c3ccc(F)cc3)nn2c1	3.29%	2.54%	0.26%	0.74%	6.84%	5.04%	12.3%	1.47%	7.29%	9.85%
CCN1CCC(C(=O)Nc2n[nH]c3nnc(-c4cccc(F)c4F)cc23)CC1	0.34%	-0.39%	3.97%	0.94%	5.27%	-0.44%	-0.07%	2.45%	3.52%	3.47%
CS(=O)(=O)CCNCc1ccoc1-c1ccc2ncnc(Nc3ccc(OCc4ccccc4)cc3)c2c1	5.63%	0.11%	8.33%	3.25%	9.46%	-0.07%	3.99%	1.72%	1.42%	0.34%
NS(=O)(=O)c1ccc(N/N=C2\C(=O)Nc3ccc(C(=O)NCc4ccncc4)cc32)cc1	54.9%	3.41%	11%	1.92%	14.6%	4.56%	9.47%	0.75%	4.07%	11.2%
Cc1ccc(-c2cc3c(NC(=O)C4CC4)ncnc3o2)cc1	15.8%	5.78%	17.5%	2.4%	19.2%	2.34%	15.1%	0.9%	2.12%	6.07%
CS(=O)(=O)CCNCc1ccc(-c2ccc3ncnc(Nc4ccc(OCc5ccccc5)cc4)c3c2)o1	7.7%	4.74%	10%	2.17%	7.65%	5.66%	7.82%	0.28%	1.58%	3.5%
Nc1nccc(-c2c(-c3ccc(F)cc3)ncn2C2CCNCC2)n1	2.76% and 3.22%	-5.29% and 2.13%	-0.57% and 3.55%	-7.14% and -0.01%	-5.53% and -3.08%	-0.78% and 0.07%	4.14% and -0.32%	-0.37% and 2%	4.6% and 3.83%	-1.38% and 3.46%
